Bioassay records as filed in PubChem.
PINK1 expr mod: PINK1 expression modulation. PINK1 immunofluorescence, high-content cytometry, 24 h. Potency, µM (top dose mostly 76.6 µM), usual class: activators. actives 0.2% (n = 410,000). AID 624263; active = well fitted activation curve with a large enough effect; inconclusive = small, poorly fitted or top-dose-only effect; cell line not stated here; also: nearly all actives have a fitted effect of over 65% in size
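Fluorescence from anti-PINK1 antibody, together with nuclear and cell stains, was scanned on a laser-scanning cytometer. Before staining, stable-line cells were incubated 24 hours with compounds at 5 concentrations; primary antibody 12 h at 10 degrees C.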
KB-3-1 cytotox: kills parental KB-3-1 adenocarcinoma cells; KB-3-1 viability, CellTiter-Glo ATP luminescence, 72 h; Potency, µM (series often up to 46.1 µM), usual class: cytotoxic; actives 1.4% (n = 400,000); also: nearly all actives have a fitted effect of over 60% in size
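Cytotoxicity in the drug-sensitive parental line KB-3-1 was scored as loss of CellTiter-Glo luminescence following 72 h incubation with compound. Values come from curve fitting of normalized concentration-response data.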
MCF10A rerep: induces DNA re-replication in MCF 10a normal breast cells. Potency, µM (series often up to 46.1 µM), most hits filed as activators. MCF 10A DNA re-replication, Hoechst nuclear intensity, 48 h. AID 624296. actives 2.9% (n = 350,000); also: nearly all actives have a fitted effect of over 50% in size
KB-V1 cytotox: KB-V1 MDR subline cytotoxicity. KB-V1 MDR cells viability, CellTiter-Glo, 72 h. Potency, µM (series often up to 46.1 µM), actives largely listed as cytotoxic. actives 3.4% (n = 400,000); also: nearly all actives have a fitted effect of over 60% in size
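Readout: CellTiter-Glo luminescence, 10 min after addition. Cells: KB-V1 MDR subline, 72 h at 37 degrees C with compound. Analysis: corrected, normalized data fitted to concentration-effect curves.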
SW480 rereplic: induces DNA re-replication in SW480 colon adenocarcinoma cells; SW480 DNA re-replication, Hoechst DNA content imaging, 48 h; actives 1.8% (n = 340,000); Potency, µM (top dose mostly 46.1 µM), actives largely listed as activators; AID 624297; also: nearly all actives have a fitted effect of over 55% in size
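Image-based read-out: total Hoechst fluorescence of nuclei (405 nm excitation, 500-530 nm emission), with hits raising the fraction of high-intensity nuclei. SW480 colon cells incubated 48 hr with compounds at 37 C.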
A number is an active result; [ ] = remark or other dose. Most compounds without a hit are left out; they make up all but 6.7% or so of the library. Unless noted, calls follow the shape of the dose curve; as a rule, active = well fitted curve in the direction sought with a large enough effect; inconclusive = small, poorly fitted or top-dose-only effect, or another doubt; inactive = no such curve, though single readings can be large; an effect the other way counts as inactive or inconclusive.

Screening O=C(COc1ccccc1)Nc1c(C(=O)N2CCN(c3ccc(F)cc3)CC2)oc2ccccc12 returned PINK1 expr mod inactive, KB-3-1 cytotox inactive and KB-V1 cytotox inactive.
Cc1cc(S(=O)(=O)Nc2ccc3c(c2)n(C)c(=O)n3C)ccc1F was read as PINK1 expr mod inactive, KB-3-1 cytotox inconclusive, MCF10A rerep inactive, KB-V1 cytotox inactive and SW480 rereplic inactive.
Screening c1ccc2nc(-c3ccc(N4CCOCC4)cc3)ccc2c1 returned PINK1 expr mod inactive, KB-3-1 cytotox inactive, MCF10A rerep inactive[0.0737 µM], KB-V1 cytotox inactive and SW480 rereplic inactive.
`Cc1ccc(C(=O)CSc2nnc(-c3cccnc3)n2N)cc1` gave PINK1 expr mod inactive, KB-3-1 cytotox inconclusive, MCF10A rerep inconclusive, KB-V1 cytotox 7.31µM and SW480 rereplic inconclusive.
Screening COc1cc(C)cc(OC)c1OCC(=O)Nc1cc(C)on1 returned PINK1 expr mod inactive, KB-3-1 cytotox inactive, MCF10A rerep inactive, KB-V1 cytotox 21µM and SW480 rereplic inactive.
For Cc1ccc(/C=N/n2cc(-c3ccccc3)[nH]c2=S)s1 the results were PINK1 expr mod inactive, KB-3-1 cytotox inactive, MCF10A rerep inactive[9.22 µM], KB-V1 cytotox inactive and SW480 rereplic 18µM.
Screening CCOc1ccc(C(=O)N2CCN(CC(=O)N3CCCC3)CC2)cc1OCC returned PINK1 expr mod inactive, KB-3-1 cytotox inactive, MCF10A rerep inactive, KB-V1 cytotox inactive and SW480 rereplic inactive.
CCOC(=O)N1CCN(C(=O)CCc2ccc(S(=O)(=O)NC(C)(C)C)cc2)CC1 was read as PINK1 expr mod inactive, KB-3-1 cytotox inactive, MCF10A rerep inactive, KB-V1 cytotox inactive and SW480 rereplic inactive.
Screening COc1ccc(CCNC(=O)c2cnn(-c3cccc(C)c3)c2C2CCN(C(=O)OC(C)(C)C)CC2)cc1OC returned PINK1 expr mod inactive, KB-3-1 cytotox inactive and KB-V1 cytotox inactive.
CC(CN(C)C)CN1c2ccccc2Sc2ccccc21 (configuration not stated) was read as PINK1 expr mod inactive, KB-3-1 cytotox inactive, MCF10A rerep inactive, KB-V1 cytotox 18µM and SW480 rereplic inactive.
For CCOC(=O)c1cc2c(=O)n3ccccc3nc2n(CC2CCCO2)c1=NC(=O)c1ccccc1OCC (configuration not stated) the results were PINK1 expr mod inactive, KB-3-1 cytotox inactive and KB-V1 cytotox inactive.
`COCCN(C(=O)COC(=O)CCSc1ccc(F)cc1)c1c(N)n(Cc2ccccc2)c(=O)[nH]c1=O` gave PINK1 expr mod inactive, KB-3-1 cytotox inactive, MCF10A rerep inactive, KB-V1 cytotox inactive and SW480 rereplic inactive.
`COc1ccc(CNC(=O)c2cnn(-c3ccc(C)cc3)c2-n2cccc2)cc1OC` gave PINK1 expr mod inactive.
`Cc1ccc(C)c(N2CCN(C(=O)C3CCN(c4nc(C)cc(C)n4)CC3)CC2)c1` gave PINK1 expr mod inactive, KB-3-1 cytotox inconclusive, MCF10A rerep inactive, KB-V1 cytotox 3.66µM and SW480 rereplic inactive.
Screening COc1ccccc1-c1nnc2sc(COc3ccc(Cl)cc3Cl)nn12 returned PINK1 expr mod inactive, KB-3-1 cytotox inconclusive, MCF10A rerep inconclusive, KB-V1 cytotox 18µM and SW480 rereplic inactive.
Screening CCc1cc(=O)[nH]c(SCc2nc(-c3cccc(Cl)c3)no2)n1 returned PINK1 expr mod inactive.
For CCOC(=O)Nc1sc2nc(C)cc(C)c2c1-n1cccc1 the results were PINK1 expr mod inactive, KB-3-1 cytotox inconclusive, MCF10A rerep inactive, KB-V1 cytotox 18.4µM and SW480 rereplic inactive.
Screening COc1ccccc1C(C)NC(=O)CCC(=O)N1CCN(S(=O)(=O)c2ccc(Cl)cc2)CC1 (configuration not stated) returned PINK1 expr mod inactive, KB-3-1 cytotox inconclusive, MCF10A rerep inactive, KB-V1 cytotox 18µM and SW480 rereplic inactive.
`COc1ccccc1CNc1cc(-c2ccccc2)ccc1OC` gave PINK1 expr mod inactive, KB-3-1 cytotox inactive, MCF10A rerep inconclusive, KB-V1 cytotox inconclusive and SW480 rereplic inactive.
Cc1cc(C(=O)O)ccc1-c1ccc(/C=C2\NC(=O)N(Cc3ccc(F)cc3)C2=O)o1 was read as PINK1 expr mod inactive, KB-3-1 cytotox inactive, MCF10A rerep 3.66µM, KB-V1 cytotox inactive and SW480 rereplic 9.2µM.
O=C(c1cnsn1)N1CCOc2ccc(CN3CCOCC3)cc2C1 was read as PINK1 expr mod inactive.
For CCn1c(=O)cc(OCC(=O)Nc2ccc(C)cn2)c2ccccc21 the results were PINK1 expr mod inactive, KB-3-1 cytotox inactive, MCF10A rerep 20.6µM, KB-V1 cytotox inconclusive and SW480 rereplic inactive.
For Cc1ccc(-n2c(C)nc3c(cnn3-c3ccccc3Cl)c2=O)cc1C the results were PINK1 expr mod inactive, KB-3-1 cytotox inconclusive, MCF10A rerep inactive, KB-V1 cytotox 20.6µM and SW480 rereplic inactive.
Screening CSCCC(NS(=O)(=O)c1ccc2c(c1)oc(=O)n2C)C(=O)Nc1ccc(Cl)cc1 (configuration not stated) returned PINK1 expr mod inactive, KB-3-1 cytotox inactive and KB-V1 cytotox inconclusive.
`O=C(NCc1cccnc1)C1c2ccccc2C(=O)N1C1CCCCCC1` (configuration not stated) gave PINK1 expr mod inactive, KB-3-1 cytotox inactive, MCF10A rerep inactive, KB-V1 cytotox 18µM and SW480 rereplic inactive.
`Cc1cccc(N2CCN(C(=O)CCCSc3nc4ccccc4[nH]3)CC2)c1C` gave PINK1 expr mod inactive, KB-3-1 cytotox inactive, MCF10A rerep inactive, KB-V1 cytotox 5.8µM and SW480 rereplic inactive.
Screening CCOC(=O)C1=CC[C@@H](c2ccccc2C(F)(F)F)N(S(=O)(=O)c2ccc(C)cc2)[C@H]1c1ccc(C#N)cc1 returned PINK1 expr mod inactive, KB-3-1 cytotox inactive and KB-V1 cytotox inactive.
For O=C(CCS(=O)(=O)c1cccc2nonc12)N1CCN(c2ccc(F)cc2)CC1 the results were PINK1 expr mod inactive, KB-3-1 cytotox inactive, MCF10A rerep inactive, KB-V1 cytotox 23µM and SW480 rereplic inactive.
`O=C(Nc1ccccc1)Nc1ccc(F)cc1F` gave PINK1 expr mod inactive, KB-3-1 cytotox inactive, MCF10A rerep inactive, KB-V1 cytotox inactive and SW480 rereplic 8.2µM.
Screening COc1ccc(Cl)cc1NC(=O)CSc1nc(Nc2ccccc2)nc(N2CCOCC2)n1 returned PINK1 expr mod inactive, KB-3-1 cytotox inactive, MCF10A rerep inactive, KB-V1 cytotox inactive and SW480 rereplic inconclusive.
For CN(C)S(=O)(=O)c1cccc(NC(=O)COc2ccccc2C(=O)NCc2ccccc2)c1 the results were PINK1 expr mod inactive, KB-3-1 cytotox inconclusive, MCF10A rerep inactive, KB-V1 cytotox 10µM and SW480 rereplic inactive.
Screening CCc1ccc(OCCNC(=O)c2ccccc2SCc2ccccc2)cc1 returned PINK1 expr mod inactive, KB-3-1 cytotox inconclusive, MCF10A rerep 16µM, KB-V1 cytotox inconclusive and SW480 rereplic inactive.
